High-throughput results from PubChem.
Rows were chosen to be rich in hits. Some 10% of all compounds tested hit in one or more screens of this group.
Lamin A splicing: qHTS Assay for Modulators of Lamin A Splicing; HeLa LMNA splicing GFP/RFP minigene ratio, 48 h; AID 1487, 2009; hit rate 0.01% among 200,000; Potency, µM (doses to about 46.1 µM), for inactives: at the top dose ratio change, negative = inhibition, actives largely listed as inhibitors; active = well fitted inhibition curve with a large enough effect in the signal ratio, with a control signal flat, not every such curve was filed as active; inconclusive = small, poorly fitted or top-dose-only effect, or effect the other way, or a change in a side signal; the % refers to the signal ratio; also: potency is read from the fitted curve at half-maximal effect
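S3 HeLa stable clones carrying a lamin A-EGFP splicing minigene plus DsRed2 were seeded at 600 cells/well in Opti-MEM with 2% FBS, pin-dosed and incubated 48 h at 37°C. Acumen cytometry (488 nm) gave the GFP/RFP total-intensity ratio.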
PNC assembly inh: High Content Assay for Compounds that inhibit the Assembly of the Perinucleolar Compartment. AID 2417, 2010. activity change (PNC), negative = inhibition, % at 10 µM. PC3M PTB-GFP, PNC prevalence imaging, 16 h; hits give low values. hit rate 3.1% among 140,000;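 active = readout at or below -70, meaning at least 70% loss of cells showing the perinucleolar compartment, a nuclear body marking cancer cells; inconclusive = readout between -30 and a set limit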;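 also: plate controls were DMSO wells for no effect and camptothecin positive control wells for full effect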
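PC3M cells stably expressing PTB-GFP, 750–1000 cells/well, treated 16 h at 37 °C with compound (23 nl of library stock), in duplicate. After paraformaldehyde fixation and Hoechst stain, imaged at 20x; PNC prevalence scored by image analysis.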
12-hLO inh: qHTS Assay for Inhibitors of 12-hLO (12-human lipoxygenase). purified 12-hLO, xylenol orange hydroperoxide absorbance. Potency, µM (titrated, usually from 57.1 µM), inactives show at the highest dose activity change, negative = inhibition, most hits filed as inhibitors. hit rate 0.12% among 150,000. AID 1452, 2008; active = well fitted inhibition curve with a large enough effect; inconclusive = small, poorly fitted or top-dose-only effect; also: potency is read from the fitted curve at half-maximal effect; nearly all actives have a fitted effect of over 55% in size
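Xylenol orange chromogenic assay: hydroperoxide from 12hLO oxidises Fe(II), giving red-shifted Fe(III)-XO absorbance. Conditions: 150 nM enzyme, 40 uM arachidonic acid, 25 mM Hepes pH 7.0, 0.01% Triton X-100, 30 min, room temperature.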
ALDH1A1 inh: qHTS Assay for Inhibitors of Aldehyde Dehydrogenase 1 (ALDH1A1); Aldehyde dehydrogenase 1A1 (Homo sapiens), P00352; Purified ALDH1A1, NADH fluorescence, propionaldehyde substrate; Potency, µM (series often up to 75.3 µM), for inactives: top-dose activity, negative = inhibition, usual class: inhibitors; hit rate 7.3% among 220,000;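 also: potency is read from the fitted curve at half-maximal effect; plate controls were no enzyme wells and a reference inhibitor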
HPGD block: qHTS Assay for Inhibitors of HPGD (15-Hydroxyprostaglandin Dehydrogenase); Potency, µM, inactives show top-dose activity change, negative = inhibition, usual class: inhibitors; hit rate 4.3% among 150,000; purified HPGD, NADH fluorescence kinetic, PGE2 substrate; AID 894, 2007; 15-hydroxyprostaglandin dehydrogenase [NAD(+)] (Homo sapiens), P15428; also: potency is read from the fitted curve at half-maximal effect
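NADH formation kinetics: reaction with 30 uM PGE2 and 1 mM NAD+ (final), 20 nM enzyme, Tris-HCl pH 8 with Tween 20, after 15 min compound preincubation at room temperature. Fluorescence change, last versus first of five reads.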
* hit, by the source's call; ? = inconclusive; / = not tested or not shown; [ ] = another dose, or the depositor's remark. Unless noted, calls follow the shape of the dose curve; as a rule, active = well fitted inhibition curve with a large enough effect (not every such curve was filed as active); inconclusive = small, poorly fitted or top-dose-only effect, or another doubt; inactive = no such curve, though single readings can be large or run the other way. Unless noted, % is scaled to controls: 0 for no effect and ±100 for the full control effect.

SMILES	Lamin A splicing	PNC assembly inh	12-hLO inh	ALDH1A1 inh	HPGD block
CCN(CC)S(=O)(=O)c1ccc(N=Nc2c(C)[nH]n(C(N)=S)c2=O)cc1	-5%	37	-20%	7.9µM*	35µM*
CCOC(=O)c1c(NC(=O)CN2CCN(c3ccc(Cl)cc3)CC2)sc(C)c1C	15%	34	-3%	?	-21%
O=C(O)CNC(=O)/C(=C/c1ccco1)NC(=O)/C=C/c1ccccc1	-8%	155	-5%	16%	-16%
CCOc1ccc(C(=O)C2CCN(CC(=O)Nc3ccccc3N3CCOCC3)CC2)cc1	?	26	-1%	25µM*	-25%
COc1cc(/C=C2\SC(c3ccc(C)cc3)=NC2=O)cc(OC)c1O	?	?	-27%	?	22µM*
Cn1cccc1Cc1nnc(SCC(=O)Nc2cccc(F)c2)n1CCc1ccccc1	-4%	5	-3%	?	-11%
CCn1c2ccccc2c2cc(NC(=O)CNCC3CCCO3)ccc21 (configuration not stated)	/	/	/	32µM*	/
O=C(NCc1cccs1)c1ccc2c(c1)N(Cc1cccc(F)c1)C(=O)c1ccccc1S2	7%[46 µM]	/	/	/	/
CN1CCN(CCCCOc2ccccc2C=O)CC1	/	/	/	22µM*	/
O=C(C[N+]1(CC#Cc2ccccc2)CCOCC1)c1ccc(Cl)cc1	-9%[46 µM]	/	/	22µM*	/
CC(C)(C)NC(=O)c1cc(C(C)(C)C)c(O)c(C(C)(C)C)c1	2%	44	2%	10%	-6%
CCC(C)Oc1cccc(OCCCCN2C(=O)NC(C)(C)C2=O)c1 (configuration not stated)	-13%	-96*	2%	-12%	-8%
COc1ccc(C(=O)NC(=S)NNC(=O)CNC(=O)C2CCCCC2)cc1	/	/	/	22µM*	/
Cc1cc(C)c(NC(=S)NC(=O)c2ccc(-c3ccccc3)cc2)c(C)c1	?	24	4%	10µM*	-8%
O=c1cnc2cnc(Oc3ccccc3)nc2n1C1CC1	2%	/	/	?	/
COc1cccc(C(=O)NN2C(=O)C3C4C=CC(O4)C3C2=O)c1 (configuration not stated)	18%	-12	-4%	14µM*	2%
Cc1ccc(NC(=O)c2nc(S(C)(=O)=O)ncc2N(Cc2ccc(C(C)(C)C)cc2)Cc2ccco2)cc1C	1%[46 µM]	/	/	/	/
NNC(=O)c1cc(Cl)ccc1Cl	-4%	-27	-4%	?	-2%
COc1ccc(NC(=O)C(c2ccc(OC)cc2)N(C)C(=O)CC2NC(=O)NC2=O)cc1 (configuration not stated)	?	?	-2%	9%	-10%
Cc1sc2nc(SCC(=O)N3CCCC3)[nH]c(=O)c2c1C	-5%	-80*	2%	?	18µM*
CN(c1ccccc1)S(=O)(=O)c1ccc(NC(=O)c2ccccc2)cc1	?	-8	1%	-11%	-26%
CCCn1[nH]cc(SC)c(=O)c1=O	2%	?	-19%	22µM*	-6%
Brc1ccc(C2=N[C@@H](Cc3ccccc3)CO2)cc1	/	/	-4%[0.00818 µM]	-12%	-7%
CSc1cccc(NC(=O)N2CCN(S(=O)(=O)c3ccc4c(ccn4C)c3)CC2)c1	-13%[46 µM]	/	/	/	/
COc1cc([C@H]2c3cc4c(cc3[C@@H](O[C@H]3O[C@H]5CO[C@@H](C)O[C@H]5[C@@H](O)[C@@H]3O)[C@@H]3COC(=O)[C@H]23)OCO4)cc(OC)c1O	?	/	-3%[25.6 µM]	2%[20.9 µM]	3%
CCN(CC(=O)NCc1ccc(F)cc1)Cc1nc2cc(Cl)ccc2c(=O)[nH]1	-2%	12	-6%	22µM*	32µM*
O=C(c1cc(-c2ccc(Cl)c(Cl)c2)on1)N1CCCCC1	-8%	22	-10%	8.9µM*	2.8µM*
CC(C)=CCSc1nnc([C@@H](NC(=O)OC(C)(C)C)C(C)C)o1	?	-10	-5%	-5%	-3%
